Shown are actives, neighbours in structure and some others; about 19% of the full set was active somewhere.
HT1080 IDH1KD tx: qHTS for induction of synthetic lethality in tumor cells producing 2HG: qHTS for the HT-1080-IDH1KD cell line. HT-1080 IDH1 knockdown viability, ATP luminescence, 48 h. Potency, µM (series often up to 46.1 µM), inactives show at the top dose activity, negative = toxicity, actives largely listed as cytotoxic. actives 2% (n = 360,000). AID 686971, 2013;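 also: potency is read from the fitted curve at half-maximal effect; 0% = DMSO wells and -100% = cell-free medium wells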
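After a 2 h attachment period, IDH1KD HT-1080 cells took pin-transferred compound for 48 h at 37 °C; ATP-based luminescence after 10 min room-temperature reagent incubation reported viability.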
TDP1 cell CPT: qHTS for Inhibitors of human tyrosyl-DNA phosphodiesterase 1 (TDP1): qHTS in cells in presence of CPT; Potency, µM (highest dose often 46.2 µM), for the others: top-dose activity change, negative = growth inhibition, usual class: inhibitors; actives 12% (n = 420,000); AID 686979, 2013; chicken DT40 Tdp1-/-;hTDP1 cells + 20 nM CPT, ATP luminescence, 48 h; also: potency is read from the fitted curve at half-maximal effect; nearly all actives have a fitted effect of over 55% in size
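Chicken DT40 Tdp1-/- cells stably complemented with human TDP1 were seeded at 400 cells/well in medium containing 20 nM camptothecin, exposed to pin-transferred compounds, and grown at 37 °C for at least 48 hr. Viability was read as ATP luminescence.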
IL-1B inflam inh: qHTS for Inhibitors of Inflammasome Signaling: IL-1-beta AlphaLISA Primary Screen. THP-1 LPS/ATP IL-1B secretion, AlphaLISA, 16 h; hits give low values. activity change, % at 57.5 µM. actives 4.7% (n = 360,000). AID 743279, 2014; in the data active = activity change below about -50%; inconclusive = mostly about -30% to -49%
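Secreted IL-1B measured by AlphaLISA bead assay after 16 h compound exposure of THP-1 cells; compounds (final up to 57.5 uM) added 1 h before LPS (250 ng/mL) and ATP (1.25 mM) stimulation; lower signal means less secretion.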
HT1080NT lethal: qHTS for induction of synthetic lethality in tumor cells producing 2HG: qHTS for the HT-1080-NT fibrosarcoma cell line | HT-1080-NT fibrosarcoma viability, CellTiter-Glo ATP luminescence, 48 h | Potency, µM (doses to about 46.1 µM), inactives show at the top dose activity, negative = less viability, most hits filed as cytotoxic | actives 1.6% (n = 360,000) | AID 686970, 2013;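 also: NT is the 2HG producing partner of a matched IDH1 knockdown line; potency is read from the fitted curve at half-maximal effect; 0% = DMSO-treated cells and -100% = media-only wells without cells; nearly all actives have a fitted effect of over 55% in size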
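HT-1080-NT fibrosarcoma cells (2HG-overproducing), 750 cells/well in RPMI with 5% FBS, dosed after 2 h and incubated 48 h at 37C. CellTiter-Glo luminescence normalized to DMSO and no-cell wells; concentration-response curves fitted and classed.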
uPA generation: qHTS for Inhibitors of Cell Surface uPA Generation; cell surface uPA generation assay, qHTS; Potency, µM (highest dose often 38.3 µM), inactives show at the highest dose activity change, negative = inhibition, most hits filed as inhibitors; actives 0.31% (n = 330,000); AID 540303, 2011; active = well fitted inhibition curve with a large enough effect; inconclusive = small, poorly fitted or top-dose-only effect; inactive = no such curve, though single readings can be large or run the other way; tested in mouse RAW 264.7 cells; also: potency is read from the fitted curve at half-maximal effect; nearly all actives have a fitted effect of over 55% in size
TDP1 cell noCPT: qHTS for Inhibitors of human tyrosyl-DNA phosphodiesterase 1 (TDP1): qHTS in cells in absence of CPT. Potency, µM (top dose mostly 46.2 µM), for the others: at the highest dose activity change, negative = growth inhibition, most hits filed as inhibitors. DT40 Tdp1-/- hTDP1 cells, no CPT, ATP luminescence, 48 h. actives 15% (n = 420,000). AID 686978, 2013; also: potency is read from the fitted curve at half-maximal effect; nearly all actives have a fitted effect of over 55% in size
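Readout: luminescence from CellTiter-Glo after 30 min in the dark at RT. Cells: DT40 Tdp1-/- with stable hTDP1, 400/well. Exposure: compounds alone, ≥48 hr, 37 °C.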
An asterisk follows results filed as active; ? = inconclusive; · = no result shown; [ ] = dose if it differs, or a comment. Unless noted, calls follow the shape of the dose curve; as a rule, active = well fitted curve in the direction sought with a large enough effect; inconclusive = small, poorly fitted or top-dose-only effect, or another doubt; inactive = no such curve, though single readings can be large; an effect the other way counts as inactive or inconclusive. Unless noted, % is scaled to controls: 0 for no effect and ±100 for the full control effect.

SMILES	HT1080 IDH1KD tx	TDP1 cell CPT	IL-1B inflam inh	HT1080NT lethal	uPA generation	TDP1 cell noCPT
CC(C)NC(=O)N1CCC2(CC1)CCN(C(=O)Oc1ccccc1)CC2	·	-8%	·	·	·	?
O=C1C=CCC(/C=C/c2ccccc2)O1 (stereo not given)	?	2.3µM*	-103*	?	1µM*	3.7µM*
COc1ccc(OC)c(CN2CCCC(C(=O)c3sccc3C)C2)c1 (stereo not given)	-13%	?	?	3%	-9%	?
COc1cc2nc(N(C)C)c(CNCCc3c[nH]c4ccccc34)cc2c(OC)c1OC	·	6%[9.04 µM]	·	·	·	-18%
OCCOCCO	0%	16%	-7	10%	10%	12%
CCOC(=O)c1oc2ccc(S(=O)(=O)n3nc(-c4ccc(Cl)cc4)cc3N)cc2c1C	7%	23µM*	0	5%	-4%	12µM*
N#Cc1ccccc1Cn1cc(C(=O)c2ccccc2F)c2ccccc21	-1%	?	-4	0%	-24%	?
C[C@]12CCC3C(CC[C@@H]4[C@H]5O[C@H]5CC[C@]34C)C1CC[C@@H]2O (stereo not given in full)	-1%	-22%	22	-24%	1%	-26%
Cc1ccc(OCC(=O)N2CCN(C3CCC(c4ccccc4)CC3)CC2)cc1 (stereo not given)	-28%	?	-8	-16%	-8%	?
C[C@@H](Cc1ccccc1)N(C)C	·	-15%	·	·	·	-17%
C[C@]12CC[C@@H]3c4ccc(O)c(O)c4CC[C@H]3[C@@H]1CC[C@@H]2O	?	26µM*	?	?	?	13µM*
O=C1NCN(c2ccccc2)C12CCN(C(c1cc3ccccc3o1)c1nnnn1C1CCCC1)CC2 (stereo not given)	?	?	-65*	?	·	?
COc1cc(/C=C2\C[C@H]3[C@@H]4CC=C5C[C@@H](N6CCCC6)CC[C@]5(C)[C@H]4CC[C@]3(C)[C@H]2O)cc(OC)c1OC	-22%	15µM*	-10	-11%	1%	5.2µM*
CCC1/C=C/C=CCC(C)C(O)[C@@](C)(O)C(=O)C(C)C(O)C(C)C(=O)C(C)C(O)C(C)C=CC(=O)O[C@H]2C(C)C(CC1)O[C@]1(CCC(C)C(CC(C)O)O1)C2C (stereo not given in full)	·	0.0073µM*	·	·	·	0.0058µM*
CCOP(=O)(/C(C#N)=C(\C)O)c1ccccc1 (stereo not given)	0%	-21%	14	-2%	18%	?
CCOc1cc2c(cc1OCC)-n1cccc1C(c1ccc(OC(F)F)cc1)NC2 (stereo not given)	?	?	-26	?	-1%	18µM*
CN(C)CCO	·	-8%	·	·	·	9%
Clc1ccc2c(c1)C(c1ccccc1Cl)=NCc1nncn1-2	-4%	-27%	11	-7%	-1%	-7%
CC(C)(C)OC(=O)NCc1ccc(CNC(=O)c2[nH]cnc2C(=O)Nc2ccccc2F)cc1	-27%	13µM*	-7	-18%	·	7.3µM*
Cc1cc(OC(C)C(=O)NCc2ccncc2)c2c3c(c(=O)oc2c1)CCCC3 (stereo not given)	-1%	23µM*	0	0%	-3%	?
COc1cccc(NC(=O)c2cccn(Cc3ccccc3C)c2=O)c1	·	?	·	·	·	26µM*

Screens deposited in PubChem BioAssay by National Center for Advancing Translational Sciences (NCATS).
